Experimental findings from PubChem BioAssay are described below.

The source made the active and inactive calls.

In assay [1] the test system is Plasmodium falciparum Sir2 (PF13_0152, Sir2A). The experiment in a line: Plasmodium falciparum Sir2A binding compounds – biochemical, small-molecule microarray, 635 nm fluorescence, primary screen (AID 1098).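 Further: score merges spot fluorescence intensity with its signal-to-noise ratio.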 As to conditions: fluorescence 635 nm, higher = more signal.
Assay [2] is described as follows: probe aDKK1 binding to arrayed compounds – biochemical, biotinylated probe, 635/667 nm fluorescence, primary screen (AID 1099).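 Further: score merges 667nm spot fluorescence with signal to noise across triplicate slides; reference of the scale not given here.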 As to conditions: small-molecule microarray, higher = more signal.
The nature of assay [3]: probe aCHRDL2 binding to arrayed compounds – biochemical, biotinylated probe, 635/667 nm fluorescence, primary screen (AID 1100). The note with it: small-molecule microarray, higher = more signal.
The nature of assay [4]: change in splice reporter luminescence, either direction, cell-based, HEK293, spliceosome inhibition project, primary screen (AID 1101).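 Further: HEK293 cells carrying a splicing-competent luciferase reporter gene; test concentration not given here.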 The note with it: HEK293 splicing luciferase reporter, 24 h, higher = more signal, called active from +8 up or from −8 down. For orientation: Reporter assays use an easily measured gene product as a stand-in for the process of interest.
For assay [5], the target named is Fibroblast growth factor 10 (Homo sapiens) (UniProt O15520). Kind of assay: compounds binding fibroblast growth factor 10 – biochemical, small-molecule microarray, 635 nm fluorescence, primary screen (AID 1102). As to conditions: FGF10 binding, fluorescence 635 nm, higher = more signal.
Assay [6] concerns glycogen synthase kinase-3 (GSK3A per assay name; protocol says GSK3B). Kind of assay: compounds binding glycogen synthase kinase-3 – biochemical, small-molecule microarray, 635 nm fluorescence, GSK3A, primary screen (AID 1103). Further: the record names both GSK3A and GSK3B. As to conditions: fluorescence 635 nm, higher = more signal.
Assay [7] has as its target Epidermal growth factor receptor (Homo sapiens) (UniProt P00533). The experiment in a line: compounds binding epidermal growth factor receptor – biochemical, small-molecule microarray, 635 nm fluorescence, primary screen (AID 1104).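 Further: score merges 667 nm emission intensity with spot signal to noise over triplicate slides.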 The note with it: EGFR binding, higher = more signal.
In assay [8] the target is Follistatin-related protein 3 (Homo sapiens) (UniProt O95633). The experiment in a line: compounds binding follistatin-related protein 3 – biochemical, small-molecule microarray, 635 nm fluorescence, primary screen (AID 1105).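 Further: score merges emission near 667 nm and signal to noise per printed spot across three slides.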 As to conditions: FSTL3 binding, higher = more signal.
Assay [9] has as its target Dickkopf-related protein 1 (Homo sapiens) (UniProt O94907). The experiment in a line: small molecules binding DKK1 protein – biochemical, small-molecule microarray, 635 nm fluorescence scan, primary screen (AID 1106).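 Further: score merges emission near 667 nm with signal to noise over three replicate slides.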 The note with it: higher = more signal.
In assay [10] the test system is Inhibin beta A chain (activin A). Kind of assay: small molecules binding activin A – biochemical, small-molecule microarray, 635 nm fluorescence scan, primary screen (AID 1107).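 Further: mouse activin A protein probed at 4.33 µg/mL on printed slides; score merges bound-protein fluorescence near 667 nm with spot signal-to-noise.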 As to conditions: INHBA, higher = more signal.

Sequence of Fibroblast growth factor 10 (Homo sapiens) (O15520 whole entry, looked up): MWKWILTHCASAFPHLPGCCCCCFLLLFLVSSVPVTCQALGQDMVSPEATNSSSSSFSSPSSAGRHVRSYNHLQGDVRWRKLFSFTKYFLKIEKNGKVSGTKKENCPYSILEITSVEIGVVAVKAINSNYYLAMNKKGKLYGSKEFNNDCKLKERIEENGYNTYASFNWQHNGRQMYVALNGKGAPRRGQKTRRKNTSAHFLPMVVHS
Sequence of Follistatin-related protein 3 (Homo sapiens) (O95633 whole entry, looked up): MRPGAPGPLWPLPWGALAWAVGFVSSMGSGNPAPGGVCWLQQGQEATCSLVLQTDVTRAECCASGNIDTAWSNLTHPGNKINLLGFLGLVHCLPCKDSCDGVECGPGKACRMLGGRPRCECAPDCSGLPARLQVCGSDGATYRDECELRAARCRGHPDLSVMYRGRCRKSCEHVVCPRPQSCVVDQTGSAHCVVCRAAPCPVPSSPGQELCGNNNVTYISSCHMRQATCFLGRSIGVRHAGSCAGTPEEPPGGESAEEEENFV
Sequence of Epidermal growth factor receptor (Homo sapiens) (P00533 whole entry, looked up): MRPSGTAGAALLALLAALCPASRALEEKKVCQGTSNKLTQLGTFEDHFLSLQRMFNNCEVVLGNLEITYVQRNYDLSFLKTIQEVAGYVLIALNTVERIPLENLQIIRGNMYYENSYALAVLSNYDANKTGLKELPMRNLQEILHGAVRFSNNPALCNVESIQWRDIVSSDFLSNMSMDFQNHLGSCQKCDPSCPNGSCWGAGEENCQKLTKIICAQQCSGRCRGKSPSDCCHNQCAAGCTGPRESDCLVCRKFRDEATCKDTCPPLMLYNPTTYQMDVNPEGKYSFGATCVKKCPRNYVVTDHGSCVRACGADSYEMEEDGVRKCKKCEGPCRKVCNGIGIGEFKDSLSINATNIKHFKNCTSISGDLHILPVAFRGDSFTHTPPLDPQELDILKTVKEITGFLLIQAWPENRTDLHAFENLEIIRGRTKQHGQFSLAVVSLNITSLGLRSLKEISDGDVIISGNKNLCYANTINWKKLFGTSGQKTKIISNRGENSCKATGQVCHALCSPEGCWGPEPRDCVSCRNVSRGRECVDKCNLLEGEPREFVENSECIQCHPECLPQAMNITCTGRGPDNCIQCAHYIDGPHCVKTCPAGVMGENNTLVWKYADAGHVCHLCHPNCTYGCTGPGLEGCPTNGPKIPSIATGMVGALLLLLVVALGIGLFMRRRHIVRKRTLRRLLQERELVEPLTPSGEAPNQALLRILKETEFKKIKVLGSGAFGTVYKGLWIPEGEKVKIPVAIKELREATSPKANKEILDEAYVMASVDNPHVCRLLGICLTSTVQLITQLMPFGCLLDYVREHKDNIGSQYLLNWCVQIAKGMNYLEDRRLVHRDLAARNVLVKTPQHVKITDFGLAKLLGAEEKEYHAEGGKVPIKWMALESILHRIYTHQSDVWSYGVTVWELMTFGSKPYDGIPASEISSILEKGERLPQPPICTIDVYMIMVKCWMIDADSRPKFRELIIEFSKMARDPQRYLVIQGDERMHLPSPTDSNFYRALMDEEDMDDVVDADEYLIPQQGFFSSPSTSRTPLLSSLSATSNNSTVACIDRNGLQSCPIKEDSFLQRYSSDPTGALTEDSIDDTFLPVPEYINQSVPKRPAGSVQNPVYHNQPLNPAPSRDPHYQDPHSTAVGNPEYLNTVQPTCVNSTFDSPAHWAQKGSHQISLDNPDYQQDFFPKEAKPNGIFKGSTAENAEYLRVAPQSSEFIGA
Sequence of Dickkopf-related protein 1 (Homo sapiens) (O94907 whole entry, looked up): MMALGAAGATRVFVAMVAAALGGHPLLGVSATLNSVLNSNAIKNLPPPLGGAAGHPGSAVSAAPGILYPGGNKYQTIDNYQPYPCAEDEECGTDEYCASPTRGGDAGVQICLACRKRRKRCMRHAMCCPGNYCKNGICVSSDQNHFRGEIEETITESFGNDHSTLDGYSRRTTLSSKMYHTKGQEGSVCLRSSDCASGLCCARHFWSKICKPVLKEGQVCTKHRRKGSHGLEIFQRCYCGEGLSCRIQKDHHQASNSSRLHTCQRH

`O=c1cccc(-c2ccc(C(F)(F)F)cc2)o1`: the composite z-score is -0.426 in assay [1]; -0.0458 in assay [2]; 0.239 in assay [3]; -0.46 in assay [5]; -0.762 in assay [6]; -0.215 in assay [7]. Further, the composite z-score in assay [8] was -0.936; in assay [9], -0.572; in assay [10] it was 0.339. The z-score in assay [4] is 0.0423 (inactive).

Consider `CCOC(=O)C[C@H]1[C@H](OC(=O)c2ccccc2-c2ccccc2)[C@@H](NC(=O)CC(C)C)c2cc(OCCCO)ccc2N1C(=O)c1ccc2ccccc2n1`, for which the composite z-score in [1] was 0.74; in [2] it was -0.0242; in assay [3], -0.187; in assay [5] it was 0.513; in assay [6], 0.561; in assay [7], 0.159. Moreover, the composite z-score amounted to 0.368 in [8], 0.45 in assay [9] and 1.08 in assay [10]. Besides, the z-score in [4] was -0.263 (inactive).

In the case of `CCOC(=O)[C@H]1C/C=C/C[C@H](C(=O)OCC)C(=O)O[C@H]2[C@@H](OC)O[C@H](CO)[C@@H](OC(=O)CCc3ccccc3)[C@@H]2OC1=O`, the composite z-score in assay [1] is 0.254; in [2] it was -0.41; in assay [3], 0.128; in assay [5], -0.785; in assay [6], -1.46; in [7], -0.741. In addition, the composite z-score is -1.53 in assay [8], -0.315 in assay [9] and 0.334 in [10]. In addition, in assay [4], the z-score was -0.389 (inactive).

In the case of `COCCOC(=O)N1C(=O)[C@@]2(c3cc(C#CC4(O)CCCCCC4)ccc31)[C@H](C(=O)N1CCCCCCC1)[C@H]1C(=O)O[C@H](c3ccccc3)[C@H](c3ccccc3)N1[C@@H]2c1ccc(OCCO)cc1`, the composite z-score worked out at 1.65 in assay [1]; 2.65 in [2]; 1.45 in assay [3]; 1.5 in [5]; 1.35 in assay [6]; 1.46 in assay [7]. Also, the composite z-score came to 1.62 in assay [8], 1.72 in assay [9] and 1.68 in assay [10]. In addition, the z-score in assay [4] is 0.225 (inactive).

For the compound `C#CCNC(=O)[C@H](Cc1ccccc1)NC(=O)[C@@H](N=[N+]=[N-])C(C)C`, the composite z-score was 0.435 in assay [1]; -0.218 in [2]; -0.503 in assay [3]; 0.18 in assay [5]; 0.596 in assay [6]; 0.398 in assay [7]. For the same compound, the composite z-score in [8] came to 0.335; in [9], 0.654; in [10] it was 0.554. The z-score in assay [4] was 0.177 (inactive).

For the compound `CCOC(=O)C[C@H]1[C@H](OC(=O)c2ccc(-c3ccccc3)cc2)[C@@H](NC(=O)c2ccc3ccccc3n2)c2cc(OCCCO)ccc2N1C(=O)c1ccccc1`, the composite z-score in [1] was determined as 0.418; in [2] it was 0.048; in assay [3], 0.475; in assay [5] it was 0.785; in assay [6], 0.653; in [7], 0.143. Moreover, the composite z-score in assay [8] was determined as 1.09; in assay [9], 0.216; in [10], 0.407. In addition, the z-score in assay [4] is 0.0748 (inactive).

Turning to `CCOC(=O)[C@@H]1[C@@H]2C(=O)N(CC)C(=O)[C@@H]2C[C@@H]1Sc1ccccc1`, the composite z-score is 0.667 in [1]; 0.19 in assay [2]; 0.0774 in [3]; 0.448 in assay [5]; 0.177 in assay [6]; 0.169 in assay [7]. For the same compound, the figures for the composite z-score in [8], in [9] and in [10] were 0.446, -0.174 and 0.0622, respectively. For the same compound, the z-score in assay [4] is 1.33 (inactive).

`CCN(CC)c1ccc(N2CC=CC34O[C@@H]5/C=C\CCC(C)OC(=O)C5[C@H]3C(=O)N(CCO)[C@@H]4C2=O)cc1` (stereo not given in full): the composite z-score in [1] is 0.752; in assay [2], -0.18; in assay [3], 0.477; in assay [5] it was -0.736; in assay [6], -0.565; in [7], -0.968. Besides, the composite z-score was -0.421 in [8], -0.771 in [9] and 0.907 in [10]. For the same compound, the z-score in assay [4] is 0.00168 (inactive).

For the compound `O=C1OCC=C[C@H]2OC34C=CCN(Cn5nnc6ccccc65)C(=O)[C@H]3N(CCCCCCO)C(=O)[C@@H]4[C@@H]12` (stereo not given in full), the composite z-score in assay [1] is 1.25; in assay [2], 0.0374; in assay [3] it was 0.538; in [5], -0.577; in assay [6], 0.0986; in [7] it was -0.896. Besides, the composite z-score in assay [8] is -1.02; in [9], -0.566; in assay [10] it was 0.955. Moreover, the z-score in assay [4] was 0.434 (inactive).

Consider `CN1C(=O)C2C=CC(C(O)Cc3ccccc3)N(N(c3ccccc3)c3ccccc3)C2C1=O` (stereo not given), for which the composite z-score was 0.86 in assay [1]; 0.46 in assay [2]; 0.733 in assay [3]; 0.812 in assay [5]; -0.227 in assay [6]; -0.567 in [7]. Besides, the composite z-score in [8] is -0.068; in assay [9] it was -0.303; in assay [10], 0.864. Besides, the z-score in assay [4] is 0.653 (inactive).

In the case of `C[C@]12C(=O)N(CCCCCCO)[C@@H]3C(=O)N(c4ccc(Cl)cc4)CC=CC31O[C@@H]1/C=C\CCCOC(=O)C12` (stereo not given in full), the composite z-score in assay [1] was 1.93; in assay [2] it was -0.134; in assay [3], 0.391; in [5] it was -0.188; in assay [6], -0.431; in [7], -0.506. The composite z-score was -0.394 in [8], -0.742 in assay [9] and 1.05 in assay [10]. For the same compound, the z-score in assay [4] was -1.54 (inactive).

On to `C=CCN1C(=O)[C@]2(CC=C)N=C(c3ccc(OCCCO)cc3)O[C@@H]2c2ccccc21`, for which the composite z-score in assay [1] came out at 1.08; in [2], 0.945; in assay [3], 1.1; in [5], 0.506; in assay [6], 0.777; in assay [7], 0.925. In addition, the composite z-score in assay [8] was determined as 1.18; in assay [9] it was 0.95; in assay [10], 1.38. Besides, in [4], the z-score was -0.436 (inactive).

For the compound `C[C@@H](OCc1ccccc1)C1NC(=O)[C@@]23C(=O)N[C@@H](Cc4ccccc4)C2[C@H](C)[C@@]2(C)O[C@H]2C3/C=C/C/C=C\CNC(=O)CNC1=O` (stereo not given in full), the composite z-score in assay [1] is 1.4; in assay [2], -0.354; in assay [3], -0.217; in assay [5] it was -0.389; in assay [6] it was -0.764; in assay [7], -0.497. Further, the composite z-score is -0.467 in [8], -0.166 in assay [9] and 1.57 in assay [10]. Besides, in assay [4], the z-score was 0.848 (inactive).

In the case of `COC(=O)Cn1c(C(=O)N2CCCC2)cc2c1C[C@H]1CN(C(=O)c3ccccc3)[C@@](Cc3ccc(F)cc3)(C(=O)OC)[C@@H]21`, the composite z-score in assay [1] is 0.643; in [2], 0.222; in assay [3], -0.0982; in [5], -0.134; in [6], -0.576; in assay [7], 0.588. For the same compound, the composite z-score is 0.412 in [8], -0.181 in assay [9] and 0.675 in assay [10]. Besides, the z-score in assay [4] was -1.13 (inactive).

With `O=c1cccc(-c2cccc(Cl)c2)o1`, the composite z-score in assay [1] came out at 0.261; in [2] it was 0.177; in assay [3], 0.114; in [5], 0.227; in assay [6] it was 0.415; in assay [7], 0.167. Also, the composite z-score in assay [8] was 0.149; in [9], -0.0521; in assay [10] it was 0.338. Besides, in assay [4], the z-score was 0.269 (inactive).

On to `CC=CC(O)C1C=CC2C(=O)N(c3ccccc3)C(=O)C2N1Nc1ccc([N+](=O)[O-])cc1` (stereo not given), for which the composite z-score in assay [1] was 0.563; in [2] it was -0.0639; in assay [3], 0.0737; in assay [5], 0.455; in assay [6] it was 0.464; in [7], 0.496. Also, the composite z-score in assay [8] worked out at 0.501; in assay [9], 0.113; in assay [10], 0.896. Further, in assay [4], the z-score was 0.43 (inactive).
